Assay results reported in PubChem BioAssay AID1159580 (chemical genetic matrix, 2015).
Values joined by “and” are separate entries in the source; they are usually repeats but may differ in a detail not shown here. Equal values may be shown once. Out of some 5,500 compounds screened, about 2,000 (36%) were called active. Roughly 18% stayed inconclusive and do not appear here. Cut-off read from the data, not from the text of the source: active = normalized growth mostly below about 0.91 (no sharp cut-off); inconclusive = no clear call, values can overlap the other calls; inactive = mostly above about 0.92. Some of the results follow.

Test: chemical genetic growth profiling, strain panel (AID 1159580);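 note: tested at 20 µM; growth read once vehicle control cultures reached saturation at 30 °C; 1 = growth at the plate median or of vehicle wells; lower values mean less growth of the strain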
Conditions: S. cerevisiae deletion strains, growth OD

Measured: normalized growth

CC(=O)[C@@]1(O)CCC2C3CCC4=CC(=O)CC[C@]4(C)C3CC[C@@]21C (stereo partly drawn)
active: locus YDR137W, strain rgp1, hits give low values 0.815
inactive: locus YAL021C, strain ccr4, hits give low values 0.99 | locus YAL026C, strain drs2, hits give low values 0.992 | locus YAL030W, strain snc1, hits give low values 0.998 | locus YBL061C, strain skt5, hits give low values 0.991 | locus YBR009C, strain hhf1, hits give low values 0.995 | locus YBR021W, strain FUR4, hits give low values 1.01 | locus YBR023C, strain chs3, hits give low values 0.995 | locus YBR171W, strain sec66, hits give low values 0.985 | locus YBR229C, strain ROT2, hits give low values 0.993 | locus YBR231C, strain swc5, hits give low values 0.999 | locus YBR279W, strain paf1, hits give low values 0.986 | locus YCL011C, strain gbp2, hits give low values 0.997 | locus YCL016C, strain dcc1, hits give low values 0.992 | locus YCL029C, strain bik1, hits give low values 1.01 | locus YCL061C, strain MRC1, hits give low values 0.987 | locus YCL069W, strain vba3, hits give low values 0.996 | locus YCR088W, strain abp1, hits give low values 0.988 | locus YDL005C, strain med2, hits give low values 0.975 | locus YDL035C, strain GPR1, hits give low values 1.01 | locus YDL040C, strain nat1, hits give low values 0.993 | locus YDL074C, strain BRE1, hits give low values 1.04 | locus YDL101C, strain DUN1, hits give low values 0.996 | locus YDL134C, strain PPH21, hits give low values 0.99 | locus YDL185W, strain tfp1, hits give low values 1.01 | locus YDL192W, strain arf1, hits give low values 0.992 | locus YDR001C, strain nth1, hits give low values 0.989 | locus YDR069C, strain doa4, hits give low values 0.996 | locus YDR101C, strain arx1, hits give low values 1.04 | locus YDR159W, strain sac3, hits give low values 0.931 | locus YDR162C, strain NBP2, hits give low values 0.977 | locus YDR195W, strain ref2 0.995 | locus YDR297W, strain sur2, hits give low values 0.994 | locus YDR318W, strain mcm21, hits give low values 0.99 | locus YDR334W, strain swr1, hits give low values 0.992 | locus YDR335W, strain msn5, hits give low values 1.01 | locus YDR388W, hits give low values 1.01 | locus YDR392W, strain spt3, hits give low values 0.891 | locus YDR502C, strain sam2, hits give low values 1.01 | locus YEL003W, strain gim4, hits give low values 0.999 | locus YEL037C, strain rad23, hits give low values 0.993 | locus YEL061C, strain CIN8 (second series), hits give low values 0.993 | locus YEL061C, strain CIN8, hits give low values 0.995 | locus YER015W, strain faa2, hits give low values 0.998 | locus YER016W, strain bim1, hits give low values 0.99 | locus YER110C, hits give low values 1.01 | locus YER111C, strain swi4, hits give low values 0.987 | locus YER155C, strain BEM2 (second series), hits give low values 0.995 | locus YER155C, strain BEM2, hits give low values 1 | locus YER167W, strain BCK2, hits give low values 0.994 | locus YFR010W, strain ubp6, hits give low values 1.01 | locus YGL078C, strain dbp3, hits give low values 1.04 | locus YGL086W, strain mad1, hits give low values 1.03 | locus YGL167C, strain pmr1, hits give low values 0.983 | locus YGL173C, strain kem1, hits give low values 0.99 | locus YGL227W, strain vid30, hits give low values 0.994 | locus YGL240W, strain doc1, hits give low values 0.989 | locus YGL248W, strain PDE1, hits give low values 0.985 | locus YGL253W, strain hxk2, hits give low values 0.997 | locus YGR078C, strain PAC10, hits give low values 0.991 | locus YGR135W, strain pre9, hits give low values 0.966 | locus YGR252W, strain gcn5, hits give low values 1.04 | locus YHR013C, strain ard1, hits give low values 0.989 | locus YHR027C, strain rpn1, hits give low values 0.992 | locus YHR030C, strain SLT2, hits give low values 1 and 0.968 | locus YHR079C, strain IRE1 (second series), hits give low values 1.01 | locus YHR079C, strain IRE1, hits give low values 0.983 | locus YHR094C, strain hxt1, hits give low values 0.999 | locus YHR129C, strain ARP1, hits give low values 0.993 | locus YHR142W, strain chs7, hits give low values 0.993 | locus YHR200W, strain rpn10, hits give low values 1.02 | locus YIL066C, strain RNR3, hits give low values 0.994 | locus YIL073C, strain SPO22, hits give low values 1.03 | locus YIL125W, strain kgd1, hits give low values 1.03 | locus YIR030C, strain dcg1, hits give low values 1.01 | locus YJL092W, strain hpr5, hits give low values 0.991 | locus YJL095W, strain BCK1 (second series), hits give low values 0.992 | locus YJL095W, strain BCK1, hits give low values 0.96 and 0.984 | locus YJL115W, strain asf1, hits give low values 0.987 | locus YJL129C, strain trk1, hits give low values 0.955 | locus YJL134W, strain LCB3, hits give low values 0.998 | locus YJL154C, strain vps35, hits give low values 0.987 | locus YJL164C, strain tpk1, hits give low values 0.985 | locus YJL166W, strain qcr8, hits give low values 0.998 | locus YJL168C, strain set2, hits give low values 1 | locus YJL187C, strain SWE1 (second series), hits give low values 0.994 | locus YJL187C, strain SWE1, hits give low values 0.997 | locus YJR043C, strain POL32, hits give low values 1.05
